According to the supplement of paper PMC10849652:
The full data set covers some 7,900 targets. This sample favours those with a hit. About 0.6% of all pairs of compound and target were hits.

What was measured:
Assay in all cases: log2 fold change, soluble protein after heating vs DMSO (PISA); higher = thermal stabilisation; K562 cells, 10 uM, 30 min; active = over 0.2 and 3.5 SD of the protein, either way, in both replicates (recomputed)
[1] = compound: CC[C@@H]1C(=O)N(C)c2cnc(Nc3ccc(C(=O)NC4CCN(C)CC4)cc3OC)nc2N1C1CCCC1
Method in brief: (§1)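 K562 cells at 2×10^6 cells/mL were treated for 30 min with 10 μM compound, and aliquots were heated for 3 min over 48°C-58°C before pooling. Extraction used PBS with 0.5% NP-40 at 4°C, and soluble protein was the supernatant after 21,000xg for 90 min, measured by TMTpro 16plex LC-MS/MS with channel sums equalised. Thermal stability values, relative to control samples and from duplicates, are log2 fold changes.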

volasertib = compound: CC[C@@H]1C(=O)N(C)c2cnc(Nc3ccc(C(=O)N[C@H]4CC[C@H](N5CCN(CC6CC6)CC5)CC4)cc3OC)nc2N1C(C)C [volasertib]
Method in brief: as §1

epoxomicin = compound: CC[C@H](C)[C@@H](C(=O)N[C@@H]([C@@H](C)O)C(=O)N[C@@H](CC(C)C)C(=O)[C@]1(CO1)C)NC(=O)[C@H]([C@@H](C)CC)N(C)C(=O)C [epoxomicin]
Method in brief: as §1

[2] = compound: CCn1c(C(=O)N(C2CC2)C2CC2)cc2c3c(ncn3C)c(Nc3cc(C)n(C)n3)nc21
Method in brief: as §1

[3] = compound: CCn1cc(-c2ccnc3[nH]c(-c4cccc(CN(C)C)c4)cc23)c(-c2ccc(NC(=O)N(C)C)cc2)n1
Method in brief: as §1

[4] = compound: CN(C)CC(=O)Nc1ccc2[nH]c(=O)c3ccccc3c2c1
Method in brief: as §1

[5] = compound: CN1CCC(CNc2ccc3ncc(-c4cccc(OC(F)(F)F)c4)n3n2)CC1
Method in brief: as §1

alvocidib = compound: CN1CC[C@H](c2c(O)cc(O)c3c(=O)cc(-c4ccccc4Cl)oc23)[C@H](O)C1 [alvocidib]
Method in brief: as §1

[6] = compound: CNC(=O)C1=CC=CC=C1NC2=NC(=NC=C2Cl)NC3=C(C=C(C=C3)N4CCOCC4)OC
Method in brief: as §1

defactinib = compound: CNC(=O)c1ccc(Nc2ncc(C(F)(F)F)c(NCc3nccnc3N(C)S(C)(=O)=O)n2)cc1 [defactinib]
Method in brief: as §1

rucaparib = compound: CNCc1ccc(-c2[nH]c3cc(F)cc4c3c2CCNC4=O)cc1 [rucaparib]
Method in brief: as §1

encorafenib = compound: COC(=O)N[C@@H](C)CNc1nccc(-c2cn(C(C)C)nc2-c2cc(Cl)cc(NS(C)(=O)=O)c2F)n1 [encorafenib]
Method in brief: as §1

[7] = compound: COC(=O)[C@H](CCSC)NC(=O)C1=C(C=C(C=C1)NC[C@H](CS)N)C2=CC=CC=C2
Method in brief: as §1

[8] = compound: CC[C@H](C)N1C=C(C2=C(C=C(C=C21)C3=CN=C(C=C3)N4CCNCC4)C(=O)NCC5=C(C=C(NC5=O)C)C)C
Method in brief: as §1

rosiglitazone = compound: CN(CCOC1=CC=C(C=C1)C[C@H]2C(=O)NC(=O)S2)C3=CC=CC=N3 (racemic) [rosiglitazone]
Method in brief: as §1

[9] = compound: CN1C2=C(C3=C1C(=O)N(N=C3)CC4=CC(=CC=C4)N)SC(=C2)S(=O)C
Method in brief: as §1

saracatinib = compound: CN1CCN(CCOc2cc(OC3CCOCC3)c3c(Nc4c(Cl)ccc5c4OCO5)ncnc3c2)CC1 [saracatinib]
Method in brief: as §1

sotrastaurin = compound: CN1CCN(c2nc(C3=C(c4c[nH]c5ccccc45)C(=O)NC3=O)c3ccccc3n2)CC1 [sotrastaurin]
Method in brief: as §1

Tubastatin A = compound: CN1CCc2c(c3ccccc3n2Cc2ccc(C(=O)NO)cc2)C1 [Tubastatin A]
Method in brief: as §1

[10] = compound: CNc1nc(-c2ccc3c(N)n[nH]c3c2)cc(N2C[C@@H](C(=O)NC3CCCCC3)CC[C@H]2C)n1
Method in brief: as §1

Chain of UniProt Q9UER7 (Q9UER7 whole entry, looked up): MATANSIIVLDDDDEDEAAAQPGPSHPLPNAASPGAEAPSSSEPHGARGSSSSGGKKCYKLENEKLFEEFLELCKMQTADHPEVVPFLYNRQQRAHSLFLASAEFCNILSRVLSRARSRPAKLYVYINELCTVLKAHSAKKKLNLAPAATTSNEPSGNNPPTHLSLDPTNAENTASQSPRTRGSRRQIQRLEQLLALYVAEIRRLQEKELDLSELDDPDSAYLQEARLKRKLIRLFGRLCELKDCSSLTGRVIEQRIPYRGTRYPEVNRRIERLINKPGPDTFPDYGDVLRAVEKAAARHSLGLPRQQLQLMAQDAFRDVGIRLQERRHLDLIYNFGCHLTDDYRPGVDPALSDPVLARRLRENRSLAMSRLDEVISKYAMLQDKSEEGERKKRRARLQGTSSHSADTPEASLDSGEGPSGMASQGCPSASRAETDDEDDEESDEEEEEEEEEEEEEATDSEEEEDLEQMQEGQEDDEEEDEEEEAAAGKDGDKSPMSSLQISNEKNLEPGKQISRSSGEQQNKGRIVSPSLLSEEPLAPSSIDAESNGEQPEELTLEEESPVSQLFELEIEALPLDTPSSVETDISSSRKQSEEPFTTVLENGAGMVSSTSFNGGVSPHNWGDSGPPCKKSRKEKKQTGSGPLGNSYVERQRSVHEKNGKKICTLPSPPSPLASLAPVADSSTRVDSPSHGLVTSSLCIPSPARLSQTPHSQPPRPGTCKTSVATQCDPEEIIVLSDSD
Chain of UniProt Q8NBI2 (Q8NBI2 whole entry, looked up): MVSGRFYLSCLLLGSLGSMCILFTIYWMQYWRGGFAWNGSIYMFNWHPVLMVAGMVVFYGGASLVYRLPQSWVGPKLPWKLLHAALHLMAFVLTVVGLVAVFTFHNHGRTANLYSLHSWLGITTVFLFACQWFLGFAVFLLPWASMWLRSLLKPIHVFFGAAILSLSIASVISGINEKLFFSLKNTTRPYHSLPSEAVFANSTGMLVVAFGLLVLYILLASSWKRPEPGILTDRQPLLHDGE
Chain of UniProt Q96GE9 (Q96GE9 whole entry, looked up): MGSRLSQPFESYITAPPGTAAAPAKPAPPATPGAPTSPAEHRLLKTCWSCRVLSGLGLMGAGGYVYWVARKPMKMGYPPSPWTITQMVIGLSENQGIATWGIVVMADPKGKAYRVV
Chain of UniProt Q8NF50 (Q8NF50 whole entry, looked up): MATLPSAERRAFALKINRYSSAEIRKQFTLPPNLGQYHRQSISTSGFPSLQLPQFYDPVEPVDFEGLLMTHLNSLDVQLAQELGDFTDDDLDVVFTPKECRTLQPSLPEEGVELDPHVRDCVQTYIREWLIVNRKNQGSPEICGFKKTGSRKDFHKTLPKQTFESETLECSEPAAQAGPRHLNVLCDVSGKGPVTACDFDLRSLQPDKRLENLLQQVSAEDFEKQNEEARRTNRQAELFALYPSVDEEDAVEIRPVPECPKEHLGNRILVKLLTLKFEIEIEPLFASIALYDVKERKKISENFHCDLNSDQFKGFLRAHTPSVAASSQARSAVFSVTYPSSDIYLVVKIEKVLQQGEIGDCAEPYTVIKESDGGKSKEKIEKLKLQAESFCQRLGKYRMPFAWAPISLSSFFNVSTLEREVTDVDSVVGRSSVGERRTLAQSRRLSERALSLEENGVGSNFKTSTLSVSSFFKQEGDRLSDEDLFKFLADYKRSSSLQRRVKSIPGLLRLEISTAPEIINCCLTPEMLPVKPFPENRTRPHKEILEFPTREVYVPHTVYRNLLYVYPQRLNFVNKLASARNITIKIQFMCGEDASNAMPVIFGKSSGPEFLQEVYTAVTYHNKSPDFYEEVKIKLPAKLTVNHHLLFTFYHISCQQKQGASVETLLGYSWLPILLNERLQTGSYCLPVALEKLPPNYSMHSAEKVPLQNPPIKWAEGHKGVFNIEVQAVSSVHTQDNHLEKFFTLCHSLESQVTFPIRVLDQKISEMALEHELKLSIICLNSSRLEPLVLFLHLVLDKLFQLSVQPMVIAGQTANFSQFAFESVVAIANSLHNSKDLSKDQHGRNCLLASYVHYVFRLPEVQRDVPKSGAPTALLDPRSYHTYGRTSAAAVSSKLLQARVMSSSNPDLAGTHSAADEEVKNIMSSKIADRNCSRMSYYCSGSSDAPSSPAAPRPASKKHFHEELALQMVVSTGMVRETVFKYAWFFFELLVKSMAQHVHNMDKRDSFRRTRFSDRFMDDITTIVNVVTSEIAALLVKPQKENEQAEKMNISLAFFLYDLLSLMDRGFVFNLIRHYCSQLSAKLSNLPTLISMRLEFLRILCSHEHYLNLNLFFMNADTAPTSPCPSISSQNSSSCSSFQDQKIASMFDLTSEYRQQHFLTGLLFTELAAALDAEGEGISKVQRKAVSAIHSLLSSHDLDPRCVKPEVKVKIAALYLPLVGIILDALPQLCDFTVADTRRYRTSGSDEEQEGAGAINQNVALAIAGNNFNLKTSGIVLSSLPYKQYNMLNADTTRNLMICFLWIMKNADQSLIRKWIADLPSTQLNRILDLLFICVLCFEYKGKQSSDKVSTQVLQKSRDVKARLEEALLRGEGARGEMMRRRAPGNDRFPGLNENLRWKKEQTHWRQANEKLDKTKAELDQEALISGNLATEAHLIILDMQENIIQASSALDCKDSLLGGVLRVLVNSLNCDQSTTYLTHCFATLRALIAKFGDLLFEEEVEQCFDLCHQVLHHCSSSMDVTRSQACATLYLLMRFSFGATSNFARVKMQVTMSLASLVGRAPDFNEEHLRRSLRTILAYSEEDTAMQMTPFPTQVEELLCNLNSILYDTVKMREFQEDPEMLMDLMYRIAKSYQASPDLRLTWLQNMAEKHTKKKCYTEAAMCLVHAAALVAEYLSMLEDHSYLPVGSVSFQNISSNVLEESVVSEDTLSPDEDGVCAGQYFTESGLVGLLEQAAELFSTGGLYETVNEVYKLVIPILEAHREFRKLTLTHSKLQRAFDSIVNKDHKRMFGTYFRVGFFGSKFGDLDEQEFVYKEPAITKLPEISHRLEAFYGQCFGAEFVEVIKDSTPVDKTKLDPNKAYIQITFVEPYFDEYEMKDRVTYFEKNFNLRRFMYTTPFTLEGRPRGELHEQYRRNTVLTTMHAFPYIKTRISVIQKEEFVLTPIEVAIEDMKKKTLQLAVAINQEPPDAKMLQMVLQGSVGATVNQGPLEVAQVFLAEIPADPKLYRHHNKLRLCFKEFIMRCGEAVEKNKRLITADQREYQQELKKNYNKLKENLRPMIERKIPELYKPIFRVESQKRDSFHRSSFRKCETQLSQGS
Chain of UniProt Q13409 (Q13409 whole entry, looked up): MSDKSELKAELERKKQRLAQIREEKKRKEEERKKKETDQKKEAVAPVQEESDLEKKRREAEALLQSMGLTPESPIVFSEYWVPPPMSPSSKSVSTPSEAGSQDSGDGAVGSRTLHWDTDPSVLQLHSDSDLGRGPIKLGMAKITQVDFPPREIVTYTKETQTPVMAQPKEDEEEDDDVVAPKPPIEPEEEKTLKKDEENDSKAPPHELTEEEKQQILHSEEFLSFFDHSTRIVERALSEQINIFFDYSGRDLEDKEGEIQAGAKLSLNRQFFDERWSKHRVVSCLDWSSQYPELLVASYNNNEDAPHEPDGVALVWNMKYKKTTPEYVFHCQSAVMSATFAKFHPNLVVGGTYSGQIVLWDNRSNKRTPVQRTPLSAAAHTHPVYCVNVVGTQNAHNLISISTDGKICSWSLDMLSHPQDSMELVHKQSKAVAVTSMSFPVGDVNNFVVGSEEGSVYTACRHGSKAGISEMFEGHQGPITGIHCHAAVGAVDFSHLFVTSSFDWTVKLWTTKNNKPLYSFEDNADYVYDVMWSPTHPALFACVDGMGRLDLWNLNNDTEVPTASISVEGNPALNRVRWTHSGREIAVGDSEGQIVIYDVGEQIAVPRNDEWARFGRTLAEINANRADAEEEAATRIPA
Chain of UniProt P32519 (P32519 whole entry, looked up): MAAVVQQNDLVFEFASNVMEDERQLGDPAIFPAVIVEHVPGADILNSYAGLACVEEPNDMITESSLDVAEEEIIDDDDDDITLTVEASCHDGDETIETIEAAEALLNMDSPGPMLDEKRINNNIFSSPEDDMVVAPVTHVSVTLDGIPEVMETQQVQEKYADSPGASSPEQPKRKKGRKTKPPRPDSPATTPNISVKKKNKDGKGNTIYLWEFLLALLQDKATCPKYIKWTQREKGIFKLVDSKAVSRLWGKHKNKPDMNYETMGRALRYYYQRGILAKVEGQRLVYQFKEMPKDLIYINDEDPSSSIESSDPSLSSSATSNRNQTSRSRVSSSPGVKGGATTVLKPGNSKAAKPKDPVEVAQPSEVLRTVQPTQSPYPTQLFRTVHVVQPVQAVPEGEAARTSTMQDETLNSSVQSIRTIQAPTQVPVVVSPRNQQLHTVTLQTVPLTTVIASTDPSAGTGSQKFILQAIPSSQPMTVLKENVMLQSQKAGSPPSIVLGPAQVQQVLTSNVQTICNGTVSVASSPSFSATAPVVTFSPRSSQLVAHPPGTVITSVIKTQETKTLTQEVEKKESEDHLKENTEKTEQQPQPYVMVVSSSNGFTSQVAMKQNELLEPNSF
Chain of UniProt Q9BPY3 (Q9BPY3 whole entry, looked up): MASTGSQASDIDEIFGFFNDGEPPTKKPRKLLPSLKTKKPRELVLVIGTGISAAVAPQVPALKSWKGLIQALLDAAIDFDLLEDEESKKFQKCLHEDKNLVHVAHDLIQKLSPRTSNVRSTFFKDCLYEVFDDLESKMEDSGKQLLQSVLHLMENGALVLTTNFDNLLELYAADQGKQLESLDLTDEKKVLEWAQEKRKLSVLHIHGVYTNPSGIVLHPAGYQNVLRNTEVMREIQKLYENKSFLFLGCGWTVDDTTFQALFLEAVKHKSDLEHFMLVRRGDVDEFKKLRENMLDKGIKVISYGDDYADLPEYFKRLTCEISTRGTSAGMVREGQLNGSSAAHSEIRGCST
Chain of UniProt P24534 (P24534 whole entry, looked up): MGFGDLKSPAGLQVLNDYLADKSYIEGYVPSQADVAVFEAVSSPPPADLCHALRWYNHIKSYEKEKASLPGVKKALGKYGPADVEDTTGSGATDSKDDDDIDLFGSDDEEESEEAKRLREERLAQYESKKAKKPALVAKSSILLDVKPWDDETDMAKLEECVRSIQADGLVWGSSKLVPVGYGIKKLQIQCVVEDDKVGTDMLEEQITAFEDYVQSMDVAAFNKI

Target	log2 fold change [1]	log2 fold change (volasertib)	log2 fold change (epoxomicin)	log2 fold change [2]	log2 fold change [3]	log2 fold change [4]	log2 fold change [5]	log2 fold change (alvocidib)	log2 fold change [6]	log2 fold change (defactinib)	log2 fold change (rucaparib)	log2 fold change (encorafenib)	log2 fold change [7]	log2 fold change [8]	log2 fold change (rosiglitazone)	log2 fold change [9]	log2 fold change (saracatinib)	log2 fold change (sotrastaurin)	log2 fold change (Tubastatin A)	log2 fold change [10]
EEF2K (UniProt O00418)	-0.046 (inactive)	-0.395 (inactive)	0.093 (inactive)	0.102 (inactive)	0.028 (inactive)	0.096 (inactive)	-0.188 (inactive)	0.194 (inactive)	0.064 (inactive)	-0.021 (inactive)	0.1 (inactive)	-0.036 (inactive)	-0.266 (inactive)	–	–	–	–	–	–	–
EEF1B2 (UniProt P24534)	-0.171 (inactive)	-0.343 (active)	-0.034 (inactive)	-0.015 (inactive)	0.007 (inactive)	0.016 (inactive)	-0.065 (inactive)	-0.009 (inactive)	0.06 (inactive)	-0.064 (inactive)	0.041 (inactive)	0.07 (inactive)	-0.046 (inactive)	0.056 (inactive)	0.008 (inactive)	0.03 (inactive)	-0.091 (inactive)	-0.061 (inactive)	0.017 (inactive)	-0.013 (inactive)
FAM193B (UniProt Q96PV7)	0.126 (inactive)	0.092 (inactive)	-0.033 (inactive)	–	–	-0.442 (inactive)	–	-0.32 (inactive)	–	0.231 (inactive)	0.19 (inactive)	0.162 (inactive)	0.044 (inactive)	–	0.027 (inactive)	0.247 (inactive)	-0.289 (inactive)	0.06 (inactive)	-0.007 (inactive)	0.096 (inactive)
DMAC1 (UniProt Q96GE9)	0.269 (inactive)	0.016 (inactive)	-0.084 (inactive)	0.057 (inactive)	-0.041 (inactive)	0.001 (inactive)	0.015 (inactive)	-0.003 (inactive)	-0.077 (inactive)	-0.048 (inactive)	-0.124 (inactive)	-0.105 (inactive)	-0.019 (inactive)	-0.038 (inactive)	-0.025 (inactive)	-0.007 (inactive)	-0.509 (active)	0 (inactive)	0.031 (inactive)	0.005 (inactive)
FAM118B (UniProt Q9BPY3)	-0.087 (inactive)	-0.445 (active)	0.036 (inactive)	-0.008 (inactive)	-0.067 (inactive)	0.11 (inactive)	-0.373 (active)	-0.142 (inactive)	0.088 (inactive)	-0.113 (inactive)	0.041 (inactive)	0.029 (inactive)	-0.037 (inactive)	0.035 (inactive)	0.026 (inactive)	–	–	-0.02 (inactive)	0.019 (inactive)	–
DOCK8 (UniProt Q8NF50)	0.01 (inactive)	–	0.119 (inactive)	-0.208 (inactive)	-0.094 (inactive)	-0.009 (inactive)	0.137 (inactive)	0.149 (inactive)	-0.163 (inactive)	0.242 (inactive)	0.044 (inactive)	-0.079 (inactive)	-0.154 (inactive)	0.004 (inactive)	0.028 (inactive)	0.258 (inactive)	-0.241 (inactive)	-0.398 (inactive)	0.166 (inactive)	-0.06 (inactive)
EFL1 (UniProt Q7Z2Z2)	-0.024 (inactive)	-0.245 (active)	0.008 (inactive)	-0.008 (inactive)	-0.006 (inactive)	0.025 (inactive)	-0.091 (inactive)	-0.038 (inactive)	-0.014 (inactive)	-0.022 (inactive)	0.015 (inactive)	0.033 (inactive)	-0.014 (inactive)	0.014 (inactive)	0.019 (inactive)	-0.037 (inactive)	-0.036 (inactive)	-0.004 (inactive)	-0.007 (inactive)	0.019 (inactive)
CYB561A3 isoform 2 (UniProt Q8NBI2)	-0.058 (inactive)	0.103 (inactive)	–	-0.007 (inactive)	-0.241 (inactive)	–	0.032 (inactive)	-0.043 (inactive)	0.025 (inactive)	–	0.395 (active)	-0.014 (inactive)	–	-0.089 (inactive)	0.052 (inactive)	-0.021 (inactive)	0.019 (inactive)	0.001 (inactive)	0.047 (inactive)	-0.068 (inactive)
EIF4G3 isoform 3 (UniProt O43432)	-0.074 (inactive)	-0.165 (inactive)	–	0.012 (inactive)	–	0.039 (inactive)	–	-0.018 (inactive)	-0.019 (inactive)	0.04 (inactive)	0.519 (inactive)	0.031 (inactive)	-0.025 (inactive)	0.007 (inactive)	0.019 (inactive)	0.021 (inactive)	-0.076 (inactive)	-0.038 (inactive)	-0.016 (inactive)	-0.056 (inactive)
DOHH (UniProt Q9BU89)	-0.035 (inactive)	-0.027 (inactive)	-0.197 (inactive)	0.064 (inactive)	-0.1 (inactive)	0.145 (inactive)	0.164 (inactive)	0.147 (inactive)	-0.076 (inactive)	-0.152 (inactive)	-0.002 (inactive)	-0.074 (inactive)	0.037 (inactive)	0.031 (inactive)	0.471 (active)	0.025 (inactive)	-0.035 (inactive)	0.196 (inactive)	-0.121 (inactive)	-0.064 (inactive)
DYRK1A isoform 2 (UniProt Q13627)	0.015 (inactive)	-0.005 (inactive)	0.048 (inactive)	-0.012 (inactive)	-0.05 (inactive)	0.014 (inactive)	-0.086 (inactive)	-0.135 (inactive)	-0.264 (active)	0.03 (inactive)	0.036 (inactive)	0.014 (inactive)	-0.021 (inactive)	0.104 (inactive)	0.036 (inactive)	-0.024 (inactive)	-0.046 (inactive)	0.022 (inactive)	0.058 (inactive)	0.029 (inactive)
FAM118A (UniProt Q9NWS6)	-0.812 (active)	-0.54 (inactive)	0.118 (inactive)	–	-0.075 (inactive)	0.222 (inactive)	-0.142 (inactive)	-0.168 (inactive)	–	-0.179 (inactive)	0.29 (inactive)	-0.172 (inactive)	-0.079 (inactive)	0.136 (inactive)	-0.02 (inactive)	-0.007 (inactive)	-0.138 (inactive)	-0.135 (inactive)	0.029 (inactive)	0.068 (inactive)
ELF1 (UniProt P32519)	0.116 (inactive)	-0.516 (inactive)	0.117 (inactive)	-0.161 (inactive)	–	–	–	-0.101 (inactive)	0.013 (inactive)	–	-0.301 (inactive)	0.018 (inactive)	–	0.185 (inactive)	–	0.027 (inactive)	0.02 (inactive)	-0.027 (inactive)	0.075 (inactive)	-0.03 (inactive)
DYNC1I2 isoform 5 (UniProt Q13409)	0.004 (inactive)	0.005 (inactive)	0.026 (inactive)	0.011 (inactive)	-0.003 (inactive)	0.002 (inactive)	-0.035 (inactive)	-0.033 (inactive)	0.012 (inactive)	0.001 (inactive)	-0.006 (inactive)	-0.014 (inactive)	0.028 (inactive)	0.004 (inactive)	-0.024 (inactive)	-0.041 (inactive)	0.012 (inactive)	0.021 (inactive)	0.003 (inactive)	-0.005 (inactive)
DAXX (UniProt Q9UER7)	0.018 (inactive)	-0.006 (inactive)	–	-0.111 (inactive)	-0.102 (inactive)	-0.077 (inactive)	0.027 (inactive)	0 (inactive)	-0.142 (inactive)	0.005 (inactive)	0.048 (inactive)	-0.097 (inactive)	0.109 (inactive)	0.204 (inactive)	0.047 (inactive)	-0.093 (inactive)	-0.001 (inactive)	-0.078 (inactive)	0.122 (inactive)	0.018 (inactive)
DSN1 (UniProt Q9H410)	-0.218 (inactive)	-0.418 (active)	-0.004 (inactive)	-0.107 (inactive)	–	0.007 (inactive)	–	-0.164 (inactive)	-0.031 (inactive)	-0.146 (inactive)	0.076 (inactive)	0.02 (inactive)	0.029 (inactive)	-0.034 (inactive)	-0.086 (inactive)	-0.008 (inactive)	0.032 (inactive)	-0.042 (inactive)	0.082 (inactive)	0.016 (inactive)
